Experimental findings from PubChem BioAssay (NCATS) are described below.

Assay [1] in a line: P-glycoprotein substrates identified in KB-3-1 adenocarcinoma cell line, qHTS therapeutic library screen (AID 1346986). Further: nearly all actives have a fitted effect of over 60% in size.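 Further: potency means the concentration at half of the fitted maximal effect; potency is for cytotoxicity meaning loss of cell viability.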 On activity change, negative = cytotoxicity: on the % scale 0 is the no-effect control and ±100 the full control effect. In outline: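 Counter-screen: cherry-picked hits retested in the KB pair and in HEK-293 pcDNA/MDR-19 cells ± tariquidar. Primary screen used 72 h CellTiter-Glo viability in KB-3-1 and KB-8-5-11.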
In general terms: In qHTS, concentration-response curves come from the screen itself.

The test system of assay [2] is Zika virus NS2B-NS3 protease. Briefly: Primary screen GU AMC qHTS for Zika virus inhibitors (AID 1347154).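 Further: 0% = no-inhibitor control and -100% = no-enzyme control; nearly all actives have a fitted effect of over 70% in size.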 The essentials:
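Fluorogenic AMC-substrate cleavage by noncovalent NS2B-NS3 protease complex (25 nM, pH 8.0 Tris buffer with Tween 20) followed for 15 minutes at room temperature (~20% conversion). Percent inhibition from ex340/em450 signal change, fitted by 4-parameter Hill equation.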

Assay [3] in a line: Primary qHTS for small molecule stabilizers of the endoplasmic reticulum resident proteome: Secreted ER Calcium Modulated Protein (SERCaMP) assay (AID 1508630). Further: on the % scale 0 is the no-effect control and ±100 the full control effect. In outline:
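GLuc-SERCaMP-expressing SH-SY5Y cells, pretreated 16 h with compound, are challenged with thapsigargin to empty ER calcium stores; after 4 h, coelenterazine is added directly to the medium and luminescence is imaged.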

Assay [4] in a line: qHTS to identify inhibitors of the type 1 interferon - major histocompatibility complex class I in skeletal muscle: primary screen against the NCATS Mechanism Interrogation Plate v5.0 (MIPE) Libary (AID 1347411). Further: nearly all actives have a fitted effect of over 65% in size. Further: potency means the concentration at half of the fitted maximal effect.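 On activity change, negative = inhibition: plate controls were vehicle for no effect and reference inhibitor for full effect.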 The essentials:
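Cells were genome-edited human myoblasts carrying a HiBit tag on endogenous HLA-B. They were treated with IFN-beta (4.0 ng/ml) and titrated compounds (top 46 uM) for 24 hrs before lytic HiBiT detection.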

Assay [5] in a line: qHTS assay to identify inhibitors of the type 1 interferon - major histocompatibility complex class I in skeletal muscle: Counter screen cell viability and HiBit confirmation (AID 1347412). Further: potency means the concentration at half of the fitted maximal effect. On activity change, negative = inhibition: on the % scale 0 is the no-effect control and ±100 the full control effect. On all read-outs here: nearly all actives have a fitted effect of over 60% in size. The conditions noted are these: iHSKM muscle cells + IFN-b, HiBiT or CellTiter-Glo, 24 h; for Potency: HiBiT. The essentials:
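Luminescence read-out: Nano-Glo HiBiT lytic signal from C-terminally HiBiT-tagged HLA-B in CRISPR-edited human myoblasts, plus CellTiter Glo ATP as viability counter screen. IFN-beta 4.0 ng/ml; 24 hrs treatment at 37 C, 5% CO2.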

Assay [6] addresses Luciferin 4-monooxygenase (Photinus pyralis) (UniProt P08659). The assay can be described thus: Biochemical firefly luciferase enzyme assay for NPC (AID 624030).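 Further: purified P. pyralis luciferase at 10 nM with luciferin and ATP substrate; 0% = DMSO and -100% = full luciferase inhibition by PTC124 control; nearly all actives have a fitted effect of over 70% in size.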 In outline: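 Direct inhibition of firefly luciferase enzyme (10 nM final, 50 mM Tris Acetate) assessed by luminescence within 5 minutes. Percent activity scaled between DMSO and PTC124 positive control, with concentration-effect curves classified by fit quality and response.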

Assay [7] can be described thus: Drug repurposing screens with cells derived from glioblastoma tumor samples (AID 1345199). Further: nearly all actives have a fitted effect of over 40% in size. Further: potency means the concentration at half of the fitted maximal effect. On activity, negative = cell killing: on the % scale 0 is the no-effect control and ±100 the full control effect. The conditions noted are these: GBM patient neurospheres viability, ATP luminescence, 48 h. In outline:
(§1)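 Four patient lines of CD133+ GBM neurospheres were screened at several concentrations; hits were retested in those lines plus three slower-growing GBM lines, using 48-hour treatment and ATP-based viability.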

The next assay deals with astro. The assay is described as above. Conditions: viability, ATP luminescence, 48 h; series mostly up to 45.9 µM. In outline:
as §1

Assay [8] is described as follows: qHTS Assay for Identifying Gametocytocidal Compounds (AID 743244). Further: potency means the concentration at half of the fitted maximal effect.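 On max response: on the % scale 0 is the no-effect control and ±100 the full control effect; actives lower the fluorescent signal which means gametocytes are killed.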 The conditions noted are these: P. falciparum 3D7 stage III-V gametocytes, alamarBlue, 72 h; max response: active compounds read low. In outline:
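P. falciparum 3D7 stage III–V gametocytes (20,000 cells/well) were exposed to compounds for 72 h at 37 °C, 5% CO2. AlamarBlue was then added for 24 h; decreased resorufin fluorescence (Ex 525/Em 598 nm) indicated loss of viability.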

The mark [9] stands for this setting: at 46.1 µM (top of the series), tumour line C.
The mark [10] stands for this setting: at 45.9 µM (top of the series), tumour line B.
Setting [11] is: at 45.9 µM (top of the series), tumour line D.

Inconclusive results are not listed. A number with no mark means an inactive call. The source made the active and inactive calls. The call rests on the fitted dose curve; in most records, active means well fitted curve in the direction sought with a large enough effect; inconclusive means small, poorly fitted or top-dose-only effect, or another doubt; inactive means no such curve, though single readings can be large; an effect the other way counts as inactive or inconclusive.

Luciferin 4-monooxygenase (Photinus pyralis), sequence (P08659 whole entry, looked up): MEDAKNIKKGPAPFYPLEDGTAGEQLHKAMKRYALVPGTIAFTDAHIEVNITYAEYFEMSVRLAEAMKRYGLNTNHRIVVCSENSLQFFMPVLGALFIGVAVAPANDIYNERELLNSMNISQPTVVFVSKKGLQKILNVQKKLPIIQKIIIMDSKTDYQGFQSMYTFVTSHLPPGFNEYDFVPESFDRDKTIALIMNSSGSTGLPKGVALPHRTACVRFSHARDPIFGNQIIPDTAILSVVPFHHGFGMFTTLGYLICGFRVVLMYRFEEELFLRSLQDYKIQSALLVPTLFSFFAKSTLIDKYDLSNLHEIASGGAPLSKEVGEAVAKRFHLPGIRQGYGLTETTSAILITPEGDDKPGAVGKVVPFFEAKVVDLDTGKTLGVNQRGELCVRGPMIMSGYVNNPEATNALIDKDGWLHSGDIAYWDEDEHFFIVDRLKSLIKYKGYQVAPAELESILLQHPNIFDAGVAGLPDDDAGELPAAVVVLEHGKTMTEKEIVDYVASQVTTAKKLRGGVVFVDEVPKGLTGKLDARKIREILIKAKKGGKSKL

Turning to `Cc1nc2c(O)cccc2c(=O)[nH]1`, the Potency entry in assay [1], in [2] and in assay [3] was “inactive” in each case.

As to `CS(=O)(=O)CCNCc1nc(-c2ccc3ncnc(Nc4ccc(OCc5cccc(F)c5)c(Cl)c4)c3c2)cs1`, in assay [1], the activity change, negative = cytotoxicity is 4.91% [at 9.29 µM]. The Potency entry in assay [2] was “inactive”.

Regarding `COc1ccc(C(=O)Nc2sc3c(c2C(N)=O)CCCC3)cc1OC`, the Potency result in assay [1], in assay [2] and in [3] was “inactive” each time.

Consider `COc1cc(F)ccc1-c1ncnc(Nc2cccc(CS(C)(=N)=O)c2)n1` (stereo unspecified), for which the Potency was 1.46 µM (active) in [1], 2.34 µM (active) in assay [4] and 0.991 µM (active) in [5]. Also, the activity change, negative = inhibition in assay [5] (Viability, at 45.9 µM (top of the series)) is -16.3%.

In the case of `CN1CCN(CCC=C2c3ccccc3Sc3ccc(S(=O)(=O)N(C)C)cc32)CC1`, the Potency result in assay [6] is “inactive”. In addition, the activity, negative = cell killing in assay [7] (setting [9]) is 4.82%. In addition, the Potency in assay [7] (tumour line A) was 7.08 µM (active); in assay [7] (tumour line B), 35.5 µM (active); in the assay on astro, 31.6 µM (active).

For the compound `O=C1NC(=O)/C(=C/c2ccc3nccc(-c4ccncc4)c3c2)S1`, the results for the Potency in assay [1], in assay [4] and in assay [5] were 1.64 µM (active), 0.829 µM (active) and 4.97 µM (active), respectively.

In the case of `N[C@@H](C(=O)N[C@@H]1C(=O)N2C(C(=O)O)=C(CSc3cn[nH]n3)CS[C@H]12)c1ccc(O)cc1`, in [8], the max response is -0.063%. Moreover, the activity, negative = cell killing in assay [7] (setting [10]) was -1.12%; in [7] (setting [11]), -13.1%; in assay [7] (setting [9]), 10.5%. In addition, the Potency entry in the assay with astro was “inactive”.

On to `NC(=O)c1sc(-c2ccsc2)cc1N`, for which the Potency result in assay [1] and in assay [2] was “inactive” in each case.

Consider `CCN(CC)C(=O)c1cc(S(=O)(=O)Cc2ccccc2)c(N2CCC(c3ccccc3)CC2)cc1N(CC)CCN(C)C`, for which the Potency in the assay with astro was 12.6 µM (active).

On to `NCCNCCN`, for which the max response in assay [8] was 9.59%. The activity, negative = cell killing in assay [7] (setting [10]) was -28%. In assay [7] (tumour line A), the Potency was 28.2 µM (active). In the assay with astro, the Potency result is “inactive”.

As to `CC(C)=CCC/C(C)=C/CC/C(C)=C/CSc1ccccc1C(=O)O`, the Potency entry in assay [1] and in assay [4] was “inactive” in each case.

For `CC[C@@]1(O)C[C@H](O[C@H]2C[C@H](N(C)C)[C@H](O[C@H]3C[C@H](O)[C@H](O[C@H]4CCC(=O)[C@H](C)O4)[C@H](C)O3)[C@H](C)O2)c2c(cc3c(c2O)C(=O)c2c(O)cccc2C3=O)[C@H]1C(=O)OC`, the Potency is 0.112 µM (active) in [8] and 0.447 µM (active) in the assay with astro.

As for `CN(CC(=O)N1CCOCC1)Cc1c(Cl)cccc1NC(=O)c1ccccc1`, the Potency result (in assay [6]; in the assay with astro) was “inactive” throughout. Also, the max response in [8] was -0.892%. In addition, the activity, negative = cell killing in [7] (setting [10]) is -3.67%; in assay [7] (setting [11]), -22.4%; in assay [7] (setting [9]) it was -9.11%. Besides, in [7] (tumour line A), the Potency was 35.5 µM (active).

Regarding `COC(=O)[C@]12CCC(C)(C)C[C@@H]1[C@@H]1C(=O)C=C3[C@]4(C)C=C(C#N)C(=O)C(C)(C)[C@@H]4CC[C@@]3(C)[C@]1(C)CC2`, in [1], the Potency is 1.46 µM (active).

For the compound `COc1c(Nc2ncc(Cl)c(N[C@H]3[C@H](C(N)=O)[C@@H]4C=C[C@@H]3C4)n2)ccc2c1CCC(N1CCOCC1)CC2` (stereo partly specified), the Potency in assay [1] was 6.51 µM (active). The Potency entry in assay [4] is “inactive”.
